{"source": "PubChem BioAssay AID1376", "about": "(SRMLSC, 2008)", "note": "The campaign covered roughly 220,000 compounds. About 530 (0.24%) were called active. The sample as a whole holds a higher share of actives than the screen did. Results with a measured potency or affinity are listed apart. A number with no mark means an inactive call. No stated cut-off is given here; in the data, active means inhibition above about 13%; inconclusive means no clear call, values can overlap the other calls; inactive means below that."}
{"molecular_target": "Bifunctional protein GlmU (Mycobacterium tuberculosis (strain ATCC 25618 / H37Rv)) (UniProt P9WMN3)", "sequence (P9WMN3 whole entry, looked up)": "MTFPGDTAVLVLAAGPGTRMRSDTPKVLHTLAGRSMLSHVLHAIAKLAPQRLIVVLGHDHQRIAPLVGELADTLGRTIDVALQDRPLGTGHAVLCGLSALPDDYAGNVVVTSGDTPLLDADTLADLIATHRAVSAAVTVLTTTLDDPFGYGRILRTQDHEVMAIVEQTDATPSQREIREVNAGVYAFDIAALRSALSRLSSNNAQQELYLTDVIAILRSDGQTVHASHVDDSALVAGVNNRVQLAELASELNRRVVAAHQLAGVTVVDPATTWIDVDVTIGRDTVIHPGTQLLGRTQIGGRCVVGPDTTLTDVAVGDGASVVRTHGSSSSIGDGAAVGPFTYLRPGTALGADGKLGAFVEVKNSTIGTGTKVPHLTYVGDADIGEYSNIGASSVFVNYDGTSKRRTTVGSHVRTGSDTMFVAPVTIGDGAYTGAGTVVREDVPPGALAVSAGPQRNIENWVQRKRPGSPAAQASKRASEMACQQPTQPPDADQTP", "test": "inhibition of mycobacterial GlmU enzyme – biochemical, glucosamine-1-phosphate acetyltransferase (AID 1376);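 further: 0% = complete reaction with vehicle and 100% = reaction without substrate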", "details": "M. tuberculosis GlmU acetyltransferase enzyme assay; active compounds read high;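 tested at 30 µM in the primary screen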"}
{"smiles": "Cc1nc(-c2ccccc2Cl)sc1C(=O)/C=C/N(C)C", "inhibition": "-0.01%"}
{"smiles": "COC(=O)Cc1ccc(NC(=S)NCCSc2ccc(Cl)cc2)cc1", "inhibition": "3.25%"}
{"smiles": "COc1ccc(C(Nc2ccc(S(=O)(=O)NCC3CCCO3)cc2)C(=O)NC(C)(C)C)cc1OC", "note": "(stereo not drawn)", "inhibition": "-2.66%"}
{"smiles": "COc1ccc(Br)cc1S(=O)(=O)N1CCOCC1", "inhibition": "-4.63%"}
{"smiles": "COc1ccc(Cc2c(O)nc(SCC(=O)c3ccc(OC)cc3)[nH]c2=O)cc1", "inhibition": "2.96%"}
{"smiles": "NS(=O)(=O)c1ccc(CNC(=O)NC2(c3ccccc3)CC2)cc1", "inhibition": "-5.17%"}
{"smiles": "Cc1ccccc1C(=O)NNC(=O)CSc1nnc(-c2ccncc2)n1-c1ccccc1", "inhibition": "-3.22%"}
{"smiles": "O=C(CCc1nc2ccccc2[nH]c1=O)OCc1ccc(S(=O)(=O)N2CCOCC2)cc1", "inhibition": "1.61%"}
{"smiles": "C/C=C(\\C)CN1CCN(c2cc(C)ccc2C)CC1", "inhibition": "-5.99%"}
{"smiles": "O=C1CCC(=O)N1CNc1ccc(Oc2ccccc2)cc1", "inhibition": "4.2%"}
{"smiles": "CCCC(c1nnnn1CCc1ccccc1)N1CCN(C(=O)c2ccco2)CC1", "note": "(stereo not drawn)", "inhibition": "5.26%"}
{"smiles": "O=C(Nc1cccc(N2CCCC2)c1)c1cccs1", "inhibition": "-6.15%"}
{"smiles": "COc1ccc(/C=C2/C(=N)N3C(=NC2=O)Sc2cc(S(C)(=O)=O)ccc23)cc1OC", "inhibition": "3.31%"}
{"smiles": "Cc1nc(NC(N)=S)sc1C(=O)Nc1ccccc1", "inhibition": "14.8% (active)"}
{"smiles": "CCC(=NC(C)c1ccccc1)c1c(O)n(C)c(=O)n(C)c1=O", "note": "(stereo not drawn)", "inhibition": "-3.09%"}
{"smiles": "O=C(N/N=C/C=C/c1ccco1)/C(=C/c1ccccc1)NC(=O)c1ccccc1", "inhibition": "3.94%"}
{"smiles": "COC(=O)c1cc(C#N)c(Oc2ccc(OC)cc2)nc1C", "inhibition": "8.02%"}
{"smiles": "O=C(NC1(C(F)(F)F)NC(=O)N(c2ccc(F)cc2)C1=O)c1cccs1", "note": "(stereo not drawn)", "inhibition": "-0.58%"}
{"smiles": "O=C(NNS(=O)(=O)c1ccccc1)c1sccc1-n1cccc1", "inhibition": "-3.8%"}
{"smiles": "Cc1ccc(Sc2cc(NCCCO)c([N+](=O)[O-])c3nonc23)cc1", "inhibition": "-0.69%"}
{"smiles": "O=C(NCc1cccs1)c1csc2c1CCCCC2", "inhibition": "1.69%"}
{"smiles": "Cn1c(=O)c2c(SCC(=O)NCCc3ccccc3)nc(C3CC3)nc2n(C)c1=O", "inhibition": "1.2%"}
{"smiles": "Cc1cc(C(=O)Nc2ccc(C)c(S(=O)(=O)N3CCOCC3)c2)c(C)o1", "inhibition": "-1.51%"}
{"smiles": "Cc1cc(C(=O)CS(=O)(=O)c2ccccc2)cc(C)c1OC(=O)N(C)C", "inhibition": "0.59%"}
{"smiles": "COc1ccc(CS(=O)/C(Cl)=C(/Cl)C(=O)Nc2ccc(OC)nc2)cc1", "note": "(stereo not drawn)", "inhibition": "14.6% (active)"}
{"smiles": "C=CCOC(=O)C1=C(C)N(C)C(=O)NC1c1cc2c(cc1Br)OCO2", "note": "(stereo not drawn)", "inhibition": "0%"}
{"smiles": "C=CCOc1ccc(C2C(C(=O)c3ccco3)=C(O)C(=O)N2c2nnc(C)s2)cc1", "note": "(stereo not drawn)", "inhibition": "-3.01%"}
{"smiles": "Cc1cc(C(=O)N/N=C/c2sc(N3CCOCC3)nc2-c2ccccc2)c(C)o1", "inhibition": "6.62%"}
{"smiles": "O=C1S/C(=C\\c2ccc(Cl)cc2)C(=O)N1CCn1cnnn1", "inhibition": "-3.11%"}
{"smiles": "C/C(C/C(C)=C1/SC(=S)NC1=O)=C1\\SC(=S)NC1=O", "inhibition": "49% (active)"}
{"smiles": "O=C1NN(c2ccccc2)C(=O)/C1=C\\c1ccc(-c2cc([N+](=O)[O-])ccc2O)o1", "inhibition": "9.4%"}
{"smiles": "CCn1c(CSc2nc3ccccc3s2)nnc1SCC(=O)c1ccc(O)cc1O", "inhibition": "13% (active)"}
{"smiles": "Cc1ccc([N+](=O)[O-])cc1S(=O)(=O)Nc1ccccn1", "inhibition": "12.5%"}
{"smiles": "O=[N+]([O-])c1cccnc1N1CCOCC1", "inhibition": "1.56%"}
{"smiles": "Cc1ccc(/C=C2\\SC(=S)N(CC3CCCO3)C2=O)o1", "note": "(stereo not drawn)", "inhibition": "9.7%"}
{"smiles": "CC1CN(/C(=N\\S(=O)(=O)c2ccccc2)c2ccccc2)CC(C)O1", "note": "(stereo not drawn)", "inhibition": "-2.86%"}
{"smiles": "O=C(Cn1ccc([N+](=O)[O-])n1)N1CCCCC1", "inhibition": "1.12%"}
{"smiles": "Cc1ccsc1/C=N/NC(=S)NCc1ccccc1", "inhibition": "0.62%"}
{"smiles": "CCOC(=O)Cc1c(C)[nH]n(-c2ccccc2)c1=O", "inhibition": "0.6%"}
{"smiles": "O=C(Nc1ccc(F)cc1F)N1CCN(c2ncccn2)CC1", "inhibition": "1.49%"}
{"smiles": "CCCCCCCCCCCC(=O)N/N=C/c1ccco1", "inhibition": "2.22%"}
{"smiles": "Oc1c(Cl)cc(Cl)cc1C=Nc1ccc(Br)cc1", "inhibition": "5.27%"}
{"smiles": "Cc1cc(C(F)F)n2ncc(C(=O)NCc3ccccc3)c2n1", "inhibition": "1.36%"}
{"smiles": "O=C(CSc1nc2ccccc2n1CCc1ccccc1)c1ccc(O)c(O)c1", "inhibition": "23.3% (active)"}
{"smiles": "COc1ccc(C)cc1NC(=O)NC(C)c1ccncc1", "note": "(stereo not drawn)", "inhibition": "-4.98%"}
{"smiles": "CC(C)(C)c1csc(SCC(=O)Nc2ccc(Cl)cn2)n1", "inhibition": "5.51%"}
{"smiles": "Cc1nn(Cc2ccc([N+](=O)[O-])cc2)c(=O)n1N(C)c1ncc(C(F)(F)F)cc1Cl", "inhibition": "13.8% (active)"}
{"smiles": "COc1cc(-c2cn[nH]c2N)cc(OC)c1OC", "inhibition": "6.07%"}
{"smiles": "CCCCCCCCCCCC1=C(O)C(=O)C=C(O)C1=O", "inhibition": "1.77%"}
{"smiles": "Cc1ccccc1NS(=O)(=O)c1ccc2[nH]cc(C(=O)N(C)Cc3ccco3)c(=O)c2c1", "inhibition": "29.4% (active)"}
{"smiles": "CCC1(C)Cc2c(C#N)c(N)n(-c3ccccc3)c(=O)c2CO1", "note": "(stereo not drawn)", "inhibition": "13.3% (active)"}
{"smiles": "COc1cccc(C(=O)CSc2nnc(-c3cccs3)o2)c1", "inhibition": "4.7%"}
{"smiles": "Cc1ccc2nc3c(nc2c1C)C(O)=C3O", "inhibition": "2.69%"}
{"smiles": "O=C(/C=C/c1ccco1)Nc1ccccc1C(=O)O", "inhibition": "15% (active)"}
{"smiles": "CCOC(=O)C1=C2N(C)c3ccccc3N2CCC1=O", "inhibition": "0.79%"}
{"smiles": "Cc1cc(N2CCOCC2)ccc1/C=C1/SC(=O)NC1=O", "inhibition": "-0.05%"}
{"smiles": "Cc1c(Br)c(=O)oc2c(C)c(O)ccc12", "inhibition": "-1.97%"}
{"smiles": "O=C(NNC(=S)NC(=O)c1cccnc1)c1ccc(F)cc1", "inhibition": "13.5% (active)"}
